This passage reports MAPPIT interaction score results from the supplement of paper PMC10105736.

Common to all, as to assay: MAPPIT interaction score (arbitrary units); higher = stronger binary interaction signal, active = hit call of the paper
One assay concerns the target CG12576. The note with it: MAPPIT configuration: N-C; pair source set: screen_4.
In the next assay the target is CG30355. The settings on record: MAPPIT configuration: N-C; pair source set: screen_4.
Another assay has as its target Vha16-2. The settings on record: MAPPIT configuration: N-C; pair source set: screen_3.
Another assay addresses CG13058. The settings on record: pair source set: RRS.
The target in another assay is CG12607. The note with it: MAPPIT configuration: N-N; pair source set: Curagen_high_conf.
The next assay has as its target CG17612. The note with it: MAPPIT configuration: N-C; pair source set: screen_4.
The target in a further assay is CG30195. The settings on record: MAPPIT configuration: N-N; pair source set: DPIM.
Another assay has as its target Cp190. The note with it: MAPPIT configuration: N-C; pair source set: Lit-BM-16.
Another assay deals with Cpr72Ea. The settings on record: MAPPIT configuration: N-N; pair source set: Lit-BS-16.
The target of the next assay is Trl. The settings on record: MAPPIT configuration: N-N; pair source set: Finley_Y2H.
The target in the next assay is Ubc6.
In another assay the target is Zasp52. The settings on record: MAPPIT configuration: N-N.
The target in another assay is fl(2)d. The note with it: MAPPIT configuration: N-N; pair source set: screen_2.
Another assay addresses su(Hw). The settings on record: pair source set: Lit-BM-16.

Unmarked numbers belong to inactive results.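 The calls were made as follows: active = MAPPIT score above the 99th percentile of random reference set scores in the same batch; inactive = at or below it.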
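Also: HEK293T cells with Epo stimulation, STAT-responsive firefly luciferase reporter, fold induction versus unstimulated cells divided by the larger fold induction of two negative controls lacking either bait or prey.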

B1: Cys (protein)
chain: MNVVKSLCILGLVLVSLIATQAADEQVVGGVSQLEGNSRKEALELLDATLAQLATGDGPSYKAINVTSVTGQVVAGSLNTYEVELDNGSDKKQCTVKIWTQPWLKENGTNIKIKCSGDDGELDRTW
With B1, the MAPPIT interaction score with CG12576 is -0.0839; with CG30355, 2.13; with Vha16-2 it was 0.0929.

B2: Fdx2 (protein)
chain: MLVINSCRAASRLALRSLNLRSPIATRTFSTGLALKTKDVVNITFVRANGDKIKTSGKVGDSLLDVVVNNNVDLDGFGACEGTLTCSTCHLIFKTSDFEKLPDKPGDEELDMLDLAYELTDTSRLGCQITLSKDMEGLEVHVPSTINDARAA
Consider B2, for which the MAPPIT interaction score in the assay with CG13058 (MAPPIT configuration: N-C) is 0.365; with CG13058 (MAPPIT configuration: N-N) it was 0.0953.

B3: mod(mdg4) (protein)
chain: MADDEQFSLCWNNFNTNLSAGFHESLCRGDLVDVSLAAEGQIVKAHRLVLSVCSPFFRKMFTQMPSNTHAIVFLNNVSHSALKDLIQFMYCGEVNVKQDALPAFISTAESLQIKGLTDNDPAPQPPQESSPPPAAPHVQQQQIPAQRVQRQQPRASARYKIETVDDGLGDEKQSTTQIVIQTTAAPQATIVQQQQPQQAAQQIQSQQLQTGTTTTATLVSTNKRSAQRSSLTPASSSAGVKRSKTSTSANVMDPLDSTTETGATTTAQLVPQQITVQTSVVSAAEAKLHQQSPQQVRQEEAEYIDLPMELPTKSEPDYSEDHGDAAGDAEGTYVEDDTYGDMRYDDSYFTENEDAGNQTAANTSGGGVTATTSKAVVKQQSQNYSESSFVDTSGDQGNTEAQAATSASATKIPPRKRGRPKTKVEDQTPKPKLLEKLQAATLNEEASEPAVYASTTKGGVKLIFNGHLFKFSFRKADYSVFQCCYREHGEECKVRVVCDQKRVFPYEGEHVHFMQASDKSCLPSQFMPGESGVISSLSPSKELLMKNTTKLEEADDKEDEDFEEFEIQEIDEIELDEPEKTPAKEEEVDPNDFREKIKRRLQKALQNKKK
With B3, the MAPPIT interaction score is 0.232 with CG12607; 4.86 (active) with CG17612; 2.59 (active) in the assay with CG30195; 1.09 in the assay with Cp190; -2.84 with Cpr72Ea; -0.456 with Trl. Besides, the MAPPIT interaction score is 3.96 (active) in the assay with Ubc6 (MAPPIT configuration: N-C, pair source set: screen_3); 5.53 (active) in the assay with Ubc6 (MAPPIT configuration: N-N, pair source set: screen_2); 0.192 in the assay with Zasp52 (pair source set: Curagen_low_conf); -0.533 with Zasp52 (pair source set: Lit-BS-16); -0.311 in the assay with fl(2)d; 0.885 in the assay with su(Hw) (MAPPIT configuration: N-C). In addition, the MAPPIT interaction score with su(Hw) (MAPPIT configuration: N-N) is 0.105.
